Test results published in the supplement of paper PMC11732987, “Enantioselective OTUD7B fragment discovery through chemoproteomics screening and high-throughput optimisation” (Communications Chemistry, 2025).

Key:
USP38 = target: T1, USP38 (UniProt Q8NB14); assay: log2 ratio of Biotin-Ahx-Ub-VS probe labelling (compound/DMSO); higher = less target engagement, active = hit call of the paper (q ≤ 0.05, log2 ratio ≤ -1); conditions: treatment time: 3 h
T1 sequence (whole entry): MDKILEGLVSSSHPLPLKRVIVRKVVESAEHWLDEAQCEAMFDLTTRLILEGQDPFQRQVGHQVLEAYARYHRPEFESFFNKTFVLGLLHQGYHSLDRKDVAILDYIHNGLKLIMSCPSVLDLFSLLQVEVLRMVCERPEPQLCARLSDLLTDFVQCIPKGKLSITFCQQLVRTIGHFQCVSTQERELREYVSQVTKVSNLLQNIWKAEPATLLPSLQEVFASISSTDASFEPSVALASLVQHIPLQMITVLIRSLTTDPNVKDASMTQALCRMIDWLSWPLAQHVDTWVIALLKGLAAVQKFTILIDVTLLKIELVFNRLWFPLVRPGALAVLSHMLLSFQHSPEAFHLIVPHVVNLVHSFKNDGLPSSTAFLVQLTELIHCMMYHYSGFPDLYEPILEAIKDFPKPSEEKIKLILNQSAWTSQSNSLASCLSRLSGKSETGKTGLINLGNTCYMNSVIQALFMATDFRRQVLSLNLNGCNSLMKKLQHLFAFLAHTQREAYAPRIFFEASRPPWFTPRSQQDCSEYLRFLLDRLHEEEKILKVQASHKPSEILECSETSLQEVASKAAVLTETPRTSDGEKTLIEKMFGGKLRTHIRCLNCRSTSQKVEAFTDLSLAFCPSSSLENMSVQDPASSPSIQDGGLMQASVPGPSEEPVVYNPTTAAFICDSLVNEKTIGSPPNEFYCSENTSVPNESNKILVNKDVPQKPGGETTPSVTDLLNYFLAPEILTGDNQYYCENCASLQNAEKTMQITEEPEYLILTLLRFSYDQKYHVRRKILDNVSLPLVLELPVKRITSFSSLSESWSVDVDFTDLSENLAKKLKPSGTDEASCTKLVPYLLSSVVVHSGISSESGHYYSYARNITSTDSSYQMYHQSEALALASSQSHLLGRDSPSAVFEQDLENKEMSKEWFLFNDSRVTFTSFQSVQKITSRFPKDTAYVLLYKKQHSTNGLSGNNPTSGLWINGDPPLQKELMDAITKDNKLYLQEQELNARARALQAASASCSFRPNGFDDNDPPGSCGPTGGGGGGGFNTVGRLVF
In short: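 HEK293T lysate (495 µg per sample, in Tris/CHAPS/IGEPAL buffer with protease inhibitors) was treated in triplicate with compound over a concentration series or DMSO for 3 h, then with Biotin-Ahx-Ub-VS (0.5 µM final) for 1 h. Labelled DUBs were NeutrAvidin-enriched, digested with LysC and trypsin, and run by diaPASEF LC-MS/MS. Spectronaut label-free protein quantities were global-median-normalised. Values are average log2 ratios compound/DMSO from an unpaired t-test, using proteins with ≥2 unique peptides.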

ALG13 = target: T2, ALG13 (UniProt Q9NP73); assay: log2 ratio of Biotin-Ahx-Ub-VS probe labelling (fragment/DMSO); higher = less target engagement (more negative = stronger competition), active = hit call of the paper (q ≤ 0.05, log2 ratio ≤ -1); conditions: compound concentration: 200 uM; treatment time: 3 h
T2 sequence (whole entry): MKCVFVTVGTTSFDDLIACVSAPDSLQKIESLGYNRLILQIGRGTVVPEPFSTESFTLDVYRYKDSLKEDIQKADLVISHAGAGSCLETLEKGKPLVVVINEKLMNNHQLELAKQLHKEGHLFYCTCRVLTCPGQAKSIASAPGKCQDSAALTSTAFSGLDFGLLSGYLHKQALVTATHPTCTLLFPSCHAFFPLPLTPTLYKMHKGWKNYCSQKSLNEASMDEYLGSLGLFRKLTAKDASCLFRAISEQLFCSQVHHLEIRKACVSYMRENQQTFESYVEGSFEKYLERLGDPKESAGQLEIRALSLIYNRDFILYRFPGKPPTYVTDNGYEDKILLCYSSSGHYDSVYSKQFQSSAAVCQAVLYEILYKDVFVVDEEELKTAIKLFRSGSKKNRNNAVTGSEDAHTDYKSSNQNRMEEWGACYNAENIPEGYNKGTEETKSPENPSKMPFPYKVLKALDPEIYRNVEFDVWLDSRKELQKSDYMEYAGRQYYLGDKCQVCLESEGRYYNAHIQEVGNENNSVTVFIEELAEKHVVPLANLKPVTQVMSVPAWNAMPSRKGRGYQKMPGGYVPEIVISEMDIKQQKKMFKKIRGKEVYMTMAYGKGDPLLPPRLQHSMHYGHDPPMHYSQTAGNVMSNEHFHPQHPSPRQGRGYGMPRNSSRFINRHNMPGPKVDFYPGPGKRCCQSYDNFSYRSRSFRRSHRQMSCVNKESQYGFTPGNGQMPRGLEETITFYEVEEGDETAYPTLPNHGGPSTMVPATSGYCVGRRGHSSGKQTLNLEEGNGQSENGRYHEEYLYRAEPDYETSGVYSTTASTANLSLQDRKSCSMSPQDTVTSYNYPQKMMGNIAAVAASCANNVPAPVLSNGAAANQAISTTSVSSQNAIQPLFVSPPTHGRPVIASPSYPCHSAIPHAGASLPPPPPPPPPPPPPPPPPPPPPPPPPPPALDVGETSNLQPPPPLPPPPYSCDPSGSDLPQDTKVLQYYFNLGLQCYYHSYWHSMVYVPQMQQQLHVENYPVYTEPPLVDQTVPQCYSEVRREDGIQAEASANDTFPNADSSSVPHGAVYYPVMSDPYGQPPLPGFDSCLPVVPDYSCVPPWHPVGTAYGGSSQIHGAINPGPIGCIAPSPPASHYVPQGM
In short: (§1)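 HEK293T lysate, 495 µg per sample in Tris/CHAPS/IGEPAL buffer with protease inhibitors, was treated in triplicate with fragment at 200 µM or vehicle for 3 h and then with Biotin-Ahx-Ub-VS at 0.5 µM final for 1 h. Labelled DUBs were NeutrAvidin-enriched, digested with LysC and trypsin, and run by diaPASEF LC-MS/MS. Spectronaut label-free quantities were global-median-normalised, and values are average log2 fragment/vehicle ratios by unpaired t-test on proteins with ≥2 unique peptides.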

ATXN3 = ATXN3 (UniProt P54252); assay: as above; conditions: compound concentration: 200 uM; treatment time: 3 h
ATXN3, sequence (P54252 whole entry): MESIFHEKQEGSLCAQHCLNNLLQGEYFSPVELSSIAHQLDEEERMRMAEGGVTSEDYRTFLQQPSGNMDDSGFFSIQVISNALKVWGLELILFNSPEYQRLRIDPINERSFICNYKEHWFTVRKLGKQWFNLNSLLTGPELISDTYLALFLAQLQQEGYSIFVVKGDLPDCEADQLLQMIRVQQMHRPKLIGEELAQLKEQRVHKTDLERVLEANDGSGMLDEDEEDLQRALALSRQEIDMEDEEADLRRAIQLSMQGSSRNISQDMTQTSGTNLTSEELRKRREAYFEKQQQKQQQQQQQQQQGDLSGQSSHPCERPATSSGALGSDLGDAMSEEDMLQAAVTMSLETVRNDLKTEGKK
In short: as §1

BAP1 = target: T3, BAP1 (UniProt Q92560); assay: as above; conditions: compound concentration: 200 uM; treatment time: 3 h
T3 sequence (whole entry): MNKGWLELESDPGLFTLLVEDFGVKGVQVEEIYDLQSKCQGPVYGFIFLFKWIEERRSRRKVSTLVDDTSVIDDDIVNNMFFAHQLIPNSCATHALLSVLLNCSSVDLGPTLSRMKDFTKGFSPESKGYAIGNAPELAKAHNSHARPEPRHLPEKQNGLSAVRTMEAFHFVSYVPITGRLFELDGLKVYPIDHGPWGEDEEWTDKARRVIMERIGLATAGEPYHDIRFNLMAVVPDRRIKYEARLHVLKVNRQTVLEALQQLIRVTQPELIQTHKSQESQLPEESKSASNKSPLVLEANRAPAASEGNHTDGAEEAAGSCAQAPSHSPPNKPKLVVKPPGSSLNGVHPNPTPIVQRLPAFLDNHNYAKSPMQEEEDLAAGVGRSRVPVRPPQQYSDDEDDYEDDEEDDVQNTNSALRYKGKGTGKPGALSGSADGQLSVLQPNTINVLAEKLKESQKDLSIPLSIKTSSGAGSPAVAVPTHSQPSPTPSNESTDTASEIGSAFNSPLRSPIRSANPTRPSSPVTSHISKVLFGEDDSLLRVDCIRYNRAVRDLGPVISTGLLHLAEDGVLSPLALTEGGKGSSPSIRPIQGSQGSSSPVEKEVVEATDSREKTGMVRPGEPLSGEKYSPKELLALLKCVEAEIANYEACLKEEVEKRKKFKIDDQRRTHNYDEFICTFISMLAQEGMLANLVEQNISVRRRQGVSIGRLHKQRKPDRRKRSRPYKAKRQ
In short: as §1

EIF3F = EIF3F (UniProt O00303); assay: as above; conditions: compound concentration: 200 uM; treatment time: 3 h
EIF3F, sequence (O00303 whole entry): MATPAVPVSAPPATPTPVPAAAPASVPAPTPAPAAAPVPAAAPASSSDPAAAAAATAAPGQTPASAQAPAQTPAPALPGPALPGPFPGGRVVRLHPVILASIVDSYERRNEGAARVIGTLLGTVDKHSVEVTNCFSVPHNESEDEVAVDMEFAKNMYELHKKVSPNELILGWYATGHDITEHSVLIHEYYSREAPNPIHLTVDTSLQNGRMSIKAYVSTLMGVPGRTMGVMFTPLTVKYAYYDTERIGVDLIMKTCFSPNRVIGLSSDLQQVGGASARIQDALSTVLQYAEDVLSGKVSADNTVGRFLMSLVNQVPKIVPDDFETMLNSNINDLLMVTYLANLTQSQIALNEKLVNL
In short: as §1

EIF3H = EIF3H (UniProt O15372); assay: as above; conditions: compound concentration: 200 uM; treatment time: 3 h
EIF3H, sequence (O15372 whole entry): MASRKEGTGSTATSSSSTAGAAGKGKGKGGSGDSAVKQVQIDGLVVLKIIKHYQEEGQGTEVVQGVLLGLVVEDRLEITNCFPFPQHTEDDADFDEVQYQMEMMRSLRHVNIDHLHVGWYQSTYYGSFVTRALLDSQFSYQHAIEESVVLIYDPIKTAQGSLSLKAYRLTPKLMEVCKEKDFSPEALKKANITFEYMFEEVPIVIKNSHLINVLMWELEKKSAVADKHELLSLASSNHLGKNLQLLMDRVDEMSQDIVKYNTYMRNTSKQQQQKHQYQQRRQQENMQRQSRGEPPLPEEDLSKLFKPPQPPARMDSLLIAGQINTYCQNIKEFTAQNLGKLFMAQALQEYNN
In short: as §1

FAM105A = target: T4, FAM105A (UniProt Q9NUU6); assay: as above; conditions: compound concentration: 200 uM; treatment time: 3 h
T4 sequence (whole entry): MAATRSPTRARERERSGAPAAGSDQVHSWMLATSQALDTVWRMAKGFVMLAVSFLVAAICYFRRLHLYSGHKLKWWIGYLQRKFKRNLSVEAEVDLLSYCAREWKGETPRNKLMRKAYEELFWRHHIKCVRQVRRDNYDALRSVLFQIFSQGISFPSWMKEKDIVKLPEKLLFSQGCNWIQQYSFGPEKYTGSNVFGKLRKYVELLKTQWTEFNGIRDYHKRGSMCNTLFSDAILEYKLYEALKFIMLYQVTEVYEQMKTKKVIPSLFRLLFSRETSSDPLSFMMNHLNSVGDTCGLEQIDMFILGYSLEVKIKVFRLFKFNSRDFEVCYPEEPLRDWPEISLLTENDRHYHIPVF
In short: as §1

OTUB1 = OTUB1 (UniProt Q96FW1); assay: as above; conditions: compound concentration: 200 uM; treatment time: 3 h
OTUB1, sequence (Q96FW1 whole entry): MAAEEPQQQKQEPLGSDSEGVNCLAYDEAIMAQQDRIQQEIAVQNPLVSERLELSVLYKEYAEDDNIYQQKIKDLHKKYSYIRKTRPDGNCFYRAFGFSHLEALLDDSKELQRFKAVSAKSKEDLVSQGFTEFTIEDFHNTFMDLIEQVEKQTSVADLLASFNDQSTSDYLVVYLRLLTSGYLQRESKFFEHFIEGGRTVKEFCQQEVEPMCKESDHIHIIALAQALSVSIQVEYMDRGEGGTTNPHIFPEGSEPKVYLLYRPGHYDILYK
In short: as §1

OTUD4 = target: T5, OTUD4 (UniProt Q01804); assay: as above; conditions: compound concentration: 200 uM; treatment time: 3 h
T5 sequence (whole entry): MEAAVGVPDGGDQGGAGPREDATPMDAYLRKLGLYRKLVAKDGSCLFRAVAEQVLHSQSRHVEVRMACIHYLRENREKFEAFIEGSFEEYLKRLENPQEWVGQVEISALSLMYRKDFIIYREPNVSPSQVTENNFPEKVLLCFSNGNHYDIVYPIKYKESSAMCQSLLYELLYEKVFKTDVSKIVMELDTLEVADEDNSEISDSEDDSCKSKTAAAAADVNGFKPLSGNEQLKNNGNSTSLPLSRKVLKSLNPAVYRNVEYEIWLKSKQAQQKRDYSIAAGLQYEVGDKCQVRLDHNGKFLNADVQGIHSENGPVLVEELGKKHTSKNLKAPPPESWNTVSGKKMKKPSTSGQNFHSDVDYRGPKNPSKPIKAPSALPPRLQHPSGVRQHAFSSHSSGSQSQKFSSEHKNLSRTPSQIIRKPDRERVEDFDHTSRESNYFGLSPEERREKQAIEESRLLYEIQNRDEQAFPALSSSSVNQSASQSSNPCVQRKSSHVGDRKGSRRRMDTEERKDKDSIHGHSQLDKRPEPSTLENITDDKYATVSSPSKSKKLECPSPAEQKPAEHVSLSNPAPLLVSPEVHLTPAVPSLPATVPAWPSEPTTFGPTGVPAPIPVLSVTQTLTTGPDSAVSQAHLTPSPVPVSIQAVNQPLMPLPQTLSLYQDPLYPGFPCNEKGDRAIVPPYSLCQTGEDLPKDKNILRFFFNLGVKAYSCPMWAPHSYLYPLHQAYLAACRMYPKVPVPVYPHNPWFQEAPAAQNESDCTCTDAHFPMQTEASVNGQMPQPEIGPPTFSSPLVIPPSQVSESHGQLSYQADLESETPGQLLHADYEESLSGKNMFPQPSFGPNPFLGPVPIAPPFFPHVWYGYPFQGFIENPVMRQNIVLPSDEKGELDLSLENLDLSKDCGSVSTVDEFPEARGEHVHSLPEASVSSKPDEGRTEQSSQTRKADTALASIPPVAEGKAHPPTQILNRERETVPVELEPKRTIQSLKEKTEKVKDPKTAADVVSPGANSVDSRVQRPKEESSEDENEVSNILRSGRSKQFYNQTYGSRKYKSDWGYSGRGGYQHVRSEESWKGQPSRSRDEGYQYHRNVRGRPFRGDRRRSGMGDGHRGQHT
In short: as §1

OTUD5 = target: T6, OTUD5 (UniProt Q96G74); assay: as above; conditions: compound concentration: 200 uM; treatment time: 3 h
T6 sequence (whole entry): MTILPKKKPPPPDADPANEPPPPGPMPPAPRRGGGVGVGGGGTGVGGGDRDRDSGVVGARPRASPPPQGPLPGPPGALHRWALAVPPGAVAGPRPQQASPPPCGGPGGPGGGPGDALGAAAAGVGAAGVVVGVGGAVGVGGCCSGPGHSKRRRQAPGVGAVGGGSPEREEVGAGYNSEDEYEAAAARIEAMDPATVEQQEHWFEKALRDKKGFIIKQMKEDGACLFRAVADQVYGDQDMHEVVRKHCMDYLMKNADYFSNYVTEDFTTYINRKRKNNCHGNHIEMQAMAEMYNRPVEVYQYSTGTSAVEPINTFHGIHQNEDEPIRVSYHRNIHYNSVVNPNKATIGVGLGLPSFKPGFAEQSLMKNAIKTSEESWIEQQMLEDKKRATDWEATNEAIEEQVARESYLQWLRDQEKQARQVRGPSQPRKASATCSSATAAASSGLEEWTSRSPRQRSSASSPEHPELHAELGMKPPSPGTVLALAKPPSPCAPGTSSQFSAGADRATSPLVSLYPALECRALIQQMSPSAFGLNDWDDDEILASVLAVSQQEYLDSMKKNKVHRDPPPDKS
In short: as §1

Measured: log2 ratio of Biotin-Ahx-Ub-VS probe labelling

O=C(CCl)NC1CCCc2ccccc21 (stereo not drawn)
inactive: USP38; compound concentration: 0.78uM -0.0722 | USP38; compound concentration: 1.56uM -0.0473 | USP38; compound concentration: 3.13uM -0.124 | USP38; compound concentration: 6.25uM -0.102 | USP38; compound concentration: 12.5uM -0.214 | USP38; compound concentration: 25uM -0.157 | USP38; compound concentration: 50uM -0.0382 | USP38; compound concentration: 100uM -0.104 | USP38; compound concentration: 200uM -0.148

O=C(CCl)N1CCC(O)(Cc2ccc(F)cc2)C1 (stereo not drawn)
inactive: ALG13 -0.581 | ATXN3 -0.456 | BAP1 -0.845 | EIF3F -0.133 | EIF3H -0.189 | FAM105A -0.0755 | OTUB1 -0.0952 | OTUD4 -0.135 | OTUD5 -0.233
